# Assay outcomes: PubChem, several laboratories
# In the library only some 1.5% were active in any assay of this set; here they are far more common.
# Sa RN4220 lethal – kills Staphylococcus aureus RN4220. S. aureus RN4220 growth, OD600, 16 h. 330,000 tested, 0.33% active. AID 1259311. inhibition, % (test concentration not listed); in the data active = inhibition above about 85%;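 also: plate controls were untreated cells for no effect and reference antibiotic for full effect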
# SSB-PriA inh – inhibitors of Klebsiella pneumoniae PriA binding to SSB C-terminal tail; AlphaScreen SSBct-PriA binding, biotinylated peptide; AID 1272365; inhibition, % at 33 µM; 430,000 tested, 0.6% active; in the data active = inhibition mostly above about 37%, no sharp cut-off; inactive = mostly below about 20%;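 also: plate controls were negative control peptide for no effect and reference peptide for full effect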
# Sa ugtP lethal – kills S. aureus RN4220 lacking UgtP; S. aureus RN4220 ugtP deletion, OD600 growth, 16 h; growth inhibition, % (concentration not given with the values); 330,000 tested, 0.54% active; AID 1259309; in the data active = growth inhibition above about 68%;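 also: plate controls were untreated wells for no effect and antibiotic for full effect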
# CCHFV vOTU inh – blocks the CCHF virus ovarian tumor domain protease; CCHFV vOTU protease, Pep-AMC fluorescence; AID 651958; inhibition, % at 11.5 µM; 370,000 tested, 0.55% active; in the data active = inhibition above about 30%; also: 0% = vehicle wells with enzyme and 100% = no enzyme wells
# DUSP3 inh – DUSP3 (human) phosphatase inhibition; P51452; recombinant VHR phosphatase, pNPP absorbance; 290,000 tested, 0.52% active; AID 1654; inhibition, % at 13.3 µM; in the data active = inhibition above about 50%
# Target sequence (P51452 whole entry, looked up): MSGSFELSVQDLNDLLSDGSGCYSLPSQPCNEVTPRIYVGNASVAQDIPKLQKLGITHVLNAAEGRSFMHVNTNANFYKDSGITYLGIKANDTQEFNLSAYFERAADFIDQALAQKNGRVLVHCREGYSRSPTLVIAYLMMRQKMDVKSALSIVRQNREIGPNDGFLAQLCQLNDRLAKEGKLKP
# An asterisk follows results filed as active; i = inactive; · = not tested or not shown.
SMILES,Sa RN4220 lethal,SSB-PriA inh,Sa ugtP lethal,CCHFV vOTU inh,DUSP3 inh
NCCOc1ccc(-c2ccccn2)nn1,·,154*,·,·,·
O=C(Nc1nc(-c2ccccn2)cs1)C1CC1c1ccccc1C(F)(F)F (centres undefined),·,14,·,·,·
COc1ccc(CS(=O)(=O)/C(Cl)=C(/Cl)C(=O)Nc2ccc(OC)nc2)cc1,26,-13,100*,·,22
COc1cccc(CN2CCN(C(=O)C3CCC(=O)N(C4CCCC4)C3)CC2)c1 (centres undefined),1,-1,4,7,51*
Cc1cc(O)cc2c1C(=O)/C(=C/c1ccccc1F)O2,·,-8,·,·,·
CCCOC(=O)c1c(-c2ccccc2)nc(CC)c(C(=O)SCC)c1CCC,-2,-22,95*,6,·
O=C(O)c1cn(-c2ccc(F)cc2)c2cc(Cl)c(F)cc2c1=O,48,-3,97*,5,22
CCOc1ccc(-n2nnc3c(=O)n(Cc4nc(-c5ccc(OC)c(OC)c5)no4)cnc32)cc1,·,-17,·,·,·
Cc1nc(NCCCn2ccnc2)c2oc3ccccc3c2n1,-6,-15,-4,4,-8
CCOC(=O)C1=C(COC(=O)c2sccc2C)NC(=O)NC1C (centres undefined),7,-5,8,13,·
CCCCCCCCCCC(=O)NNC(=O)c1c(O)c2ccccc2n(CC)c1=O,97*,·,99*,·,20
COc1cc(Br)cc2cc(C(=O)Oc3cccc4cccnc34)c(=O)oc12,·,89*,·,·,·
O=C(CSc1ncccn1)Nc1cc(Cl)ccc1[N+](=O)[O-],5,19,-8,-1,0
O=C(Nc1nc(-c2ccccn2)cs1)c1ccc([N+](=O)[O-])o1,7,51*,21,0,10
CCOc1ccc(N2C[C@@H](CNS(=O)(=O)c3cccc(C(F)(F)F)c3)CC2=O)cc1,·,-15,·,·,·
COc1ccc(NC(=O)c2ccc(N3C(=O)C4CC=C(Cl)CC4C3=O)cc2)cc1 (centres undefined),5,-13,-2,-10,56*
CN1C(=O)N(CC(=O)Nc2nc(-c3ccccn3)cs2)C(=O)C12CCCCC2,·,101*,·,·,·
O=C(Nc1nc(-c2ccccn2)cs1)c1ccc(-n2cnnn2)cc1,·,48,·,·,·
COCCNC(=O)Cn1nc2c(c1NC(=O)c1c[nH]c3ccccc13)CSC2,·,-7,·,·,·
O=C(NC1CC1)C1CCCN(c2ccc(-c3ccco3)nn2)C1 (centres undefined),·,-1,·,·,·
O=[N+]([O-])c1nn(-c2cccc(Cl)c2)n(O)c1=NC1CCCCCC1,·,66*,·,·,·
O=C(CCS(=O)(=O)c1cccs1)Nc1ccc(C(=O)NCc2ccccc2)cc1,-1,-6,-4,6,53*
CCn1c(=O)c(C(=O)Nc2cnccn2)c(O)c2ccccc21,·,·,·,·,-30
Cc1ccc(N2CC(O)Cn3c2nc2c3c(=O)[nH]c(=O)n2C)cc1 (centres undefined),3,-19,6,-4,5
COc1ccc(-c2csc(Nc3ccc(S(=O)(=O)Nc4cc(OC)nc(OC)n4)cc3)n2)cc1,5,-7,20,29,5
SMILES,Sa RN4220 lethal,SSB-PriA inh,Sa ugtP lethal,CCHFV vOTU inh,DUSP3 inh
COc1cccc(CC(=O)NC2CCCN(Cc3ccc(Cl)cc3)C2)c1 (centres undefined),-1,-9,-1,-8,53*
COc1ccc(Cl)cc1CN1CCN(c2c(C)c(C)nc3c(-c4ccccc4)cnn23)CC1,·,-22,·,·,·
CCc1ccc(S(=O)(=O)Nc2ccc3nc(C)n(-c4ccc(OC)cc4)c(=O)c3c2)cc1,·,1,·,·,·
Nc1ccc2nc(-c3ccccn3)[nH]c2c1,1,96*,-6,5,8
CCN(CC)c1ccc(C=NCCNS(=O)(=O)c2ccc(C)cc2)cc1,1,-5,0,17,57*
Cc1ccc(S(=O)(=O)Nc2cccc(C(=O)N3CCOCC3)c2)c(C)c1NS(C)(=O)=O,4,2,0,11,59*
O=C1c2ccccc2-c2onc3ccc(NCc4ccco4)c1c23,-5,78*,-23,·,41
CCN1C(=Cc2ccc3ccccc3[n+]2CC)C=Cc2ccccc21,100*,·,100*,·,·
CC1=CC(C)(C)Nc2ccc(OC(=O)C(C)N3C(=O)c4ccccc4C3=O)cc21 (centres undefined),6,43*,3,-3,13
CN1CCCC1CCNC1C2CC3CC(C2)CC1C3 (centres undefined),-6,41*,-4,-3,26
O=C(CSc1nnc(-c2ccccn2)n1Cc1ccco1)c1ccccc1,4,-15,-7,-9,18
CCC1SC(=NN=Cc2cccs2)NC1=O (centres undefined),·,-4,·,·,·
Brc1ccc(OCc2nc(-c3ccccn3)n[nH]2)cc1,-5,86*,-10,5,20
Nc1nnnn1N=Cc1cc([N+](=O)[O-])ccc1O,67,9,44,·,·
O=C(CCc1ccccc1)Nc1ccnn1C1CCN(C/C=C/c2ccccc2)CC1,·,-3,·,5,-9
Cc1ccc(CS(=O)(=O)c2cn(CC(=O)NCc3cccs3)c3ccccc23)cc1,·,-14,·,·,·
O=C(NNC(=O)c1cccn(Cc2cccc(F)c2)c1=O)NC1CCCCC1,·,-11,·,·,·
CCn1cc(C(=O)O)c(=O)c2cc(F)c(N3CCN(C)CC3)cc21,99*,4,100*,-8,7
N#Cc1nccnc1OC1CCCN(C(=O)Cn2cnc3ccccc32)C1 (centres undefined),·,-3,·,·,·
CCCCCCC(=O)Nc1nc(C)c(-c2csc(Nc3cc(OC)ccc3OC)n2)s1,-2,22,-36,17,127
Cc1ccccc1OCC(=O)Nc1ccc(S(=O)(=O)Nc2ccccn2)cc1,1,-12,6,3,0
Cc1ccc(Cc2nnc(NC(=O)c3ccc(S(=O)(=O)N(C)c4ccccc4)cc3)o2)c(C)c1,·,-1,·,·,·
O=C(Nc1cnc(N2CCOCC2)nc1)c1cnccn1,·,9,·,·,·
O=Nc1c(O)c2ccccc2c2ccccc12,100*,29,99*,0,·
O=C1CC(c2ccccc2F)C2=C(COC2=O)N1 (centres undefined),5,7,4,-1,-1
SMILES,Sa RN4220 lethal,SSB-PriA inh,Sa ugtP lethal,CCHFV vOTU inh,DUSP3 inh
COc1ccc(OCc2n(CC(=O)OC3CC(C)CCC3C(C)C)c3ccccc3[n+]2C)cc1 (centres undefined),101*,11,100*,10,8
O=C(NCCCS(=O)(=O)N1CCN(c2ncccn2)CC1)c1ccc(S(=O)(=O)N2CCOCC2)cc1,·,-19,·,·,·
O=C(Nc1nc(-c2ccccn2)cs1)c1cc(Cl)ccc1[N+](=O)[O-],38,64*,10,-11,24
FCCCOc1ccc(C=NOCc2ccc(Cl)cc2)cc1,-3,-29,85*,·,·
O=C(Cc1cccs1)NCCn1ncc2c(=O)n(Cc3ccc(Br)cc3)cnc21,·,4,·,·,·
CCOc1ccc2nc(N(CCCn3ccnc3)C(=O)COc3ccccc3)sc2c1,·,31,·,·,·
CCc1ccc(NC(=O)CSc2nncn2-c2cccnc2)cc1,1,-9,9,4,56*
COCCN1CCCc2ccc(NC(=O)c3cc(C)cc(C)c3)cc21,·,62*,·,·,·
Cc1ccc(C(=O)NC2CC3CCCC(C2)N3Cc2ccccc2)cc1 (centres undefined),3,2,11,-7,53*
O=c1oc2ccc3ccccc3c2c2c1SC(C(F)(F)F)C2 (centres undefined),·,-2,·,·,23
Cc1cc2ncn(CC/C(N)=N\O)c2cc1C,·,1,·,·,·
Cc1cccc(C)c1OCc1cc(C(=O)N2CCN(Cc3nccn3C)CC2)no1,1,4,7,-1,58*
